# PubChem BioAssay (Tox21)
# Records with an inconclusive call do not appear. Where a call stands in place of a potency, no number is given. Activity calls are given as the source filed them. Unless noted, calls come from the whole dose curve; as a rule, active = well fitted curve in the direction sought with a large enough effect in the repeat runs; inconclusive = weak or mixed curves; inactive = no such curve, though single readings can be large; an effect the other way counts as inactive or inconclusive.
# Columns and labels:
# [1] = target: Estrogen receptor (Homo sapiens) (UniProt P03372); test: qHTS assay to identify small molecule antagonists of the estrogen receptor alpha (ER-alpha) signaling pathway (AID 743069; active = well fitted curve in the direction sought with a large enough effect in the signal ratio in the repeat runs, not every such curve was filed as active; the % refers to the signal ratio); details: HEK293 ER-alpha-UAS-bla, beta-lactamase ratio, antagonist mode; series mostly up to 69.4 µM
# Chain of Estrogen receptor (Homo sapiens) (P03372 whole entry, looked up): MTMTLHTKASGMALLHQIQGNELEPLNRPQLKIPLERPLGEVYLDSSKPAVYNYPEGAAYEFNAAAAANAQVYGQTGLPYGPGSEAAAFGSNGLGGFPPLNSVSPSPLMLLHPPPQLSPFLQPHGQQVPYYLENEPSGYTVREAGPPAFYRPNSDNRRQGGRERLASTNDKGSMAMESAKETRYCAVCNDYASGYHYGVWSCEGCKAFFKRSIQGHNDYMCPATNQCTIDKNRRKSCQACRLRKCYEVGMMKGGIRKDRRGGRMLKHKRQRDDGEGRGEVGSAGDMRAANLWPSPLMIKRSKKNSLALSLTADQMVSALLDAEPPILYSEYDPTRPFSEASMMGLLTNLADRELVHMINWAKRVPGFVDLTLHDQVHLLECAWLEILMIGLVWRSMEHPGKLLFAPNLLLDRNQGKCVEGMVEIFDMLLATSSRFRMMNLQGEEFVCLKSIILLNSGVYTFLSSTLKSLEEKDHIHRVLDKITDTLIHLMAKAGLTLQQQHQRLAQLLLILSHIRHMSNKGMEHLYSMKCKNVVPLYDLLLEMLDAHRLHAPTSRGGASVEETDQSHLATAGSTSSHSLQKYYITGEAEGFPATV
# Procedure, shortened: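 Screening used a UAS-driven beta-lactamase reporter integrated into HEK293 cells expressing ER-alpha, stimulated with 17beta-estradiol alongside test compounds over 18 hr at 37C; signal came from LiveBLAzer B/G FRET fluorescence.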
# [2] = qHTS assay to identify small molecule antagonists of the estrogen receptor alpha (ER-alpha) signaling pathway - cell viability counter screen (AID 743074; calls by dose curve; note: nearly all actives have a fitted effect of over 45% in size); details: ERalpha-bla HEK293 viability, CellTiter-Glo luminescence, 18 h; series mostly up to 69.4 µM
# [3] = target: Estrogen receptor (Homo sapiens) (UniProt P03372); test: qHTS assay to identify small molecule agonists of the estrogen receptor alpha (ER-alpha) signaling pathway (AID 743075; calls by dose curve); details: HEK293 ER-alpha-UAS-bla, beta-lactamase FRET ratio, 18 h; series mostly up to 70.1 µM
# [4] = target: Estrogen receptor (Homo sapiens) (UniProt P03372); test: qHTS assay to identify small molecule agonists of the estrogen receptor alpha (ER-alpha) signaling pathway using the BG1 cell line (AID 743079); details: BG1Luc4E2 cells, ERE-luciferase agonist, 22 h; activation: at 70.3 µM (top of the series); note: nearly all actives have a fitted effect of over 20% in size
# [5] = qHTS assay to identify small molecule antagonists of the estrogen receptor alpha (ER-alpha) signaling pathway using the BG1 cell line (AID 743080; calls by dose curve;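 note: BG1 cells stimulated with 17beta-estradiol alongside compound; nearly all actives have a fitted effect of over 25% in size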); details: BG1Luc4E2 ERE-luciferase antagonist mode, luminescence; series mostly up to 70.3 µM
# Procedure, shortened: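 Endogenous full-length ER-alpha in BG1-Luc-4E2 cells drives a stably integrated 4×ERE luciferase gene; compounds were tested against 17beta-estradiol over 21.5 h, with luminescence and multiplexed viability fluorescence recorded.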
# [6] = qHTS assay to identify small molecule antagonists of the estrogen receptor alpha (ER-alpha) signaling pathway using the BG1 cell line - cell viability counter screen (AID 743081); details: BG1Luc4E2 viability, CellTiter-Fluor, 22 h; series mostly up to 70.3 µM;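 note: compound given together with 17beta-estradiol as the ER stimulus; nearly all actives have a fitted effect of over 45% in size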
# Aromatase (Homo sapiens) = Aromatase (Homo sapiens) (UniProt P11511); test: qHTS assay to identify aromatase inhibitors (AID 743083); details: MCF-7 aro ERE, testosterone-driven ERE luciferase, 24 h; series mostly up to 70.3 µM; note: nearly all actives have a fitted effect of over 55% in size
# Chain of Aromatase (Homo sapiens) (P11511 whole entry, looked up): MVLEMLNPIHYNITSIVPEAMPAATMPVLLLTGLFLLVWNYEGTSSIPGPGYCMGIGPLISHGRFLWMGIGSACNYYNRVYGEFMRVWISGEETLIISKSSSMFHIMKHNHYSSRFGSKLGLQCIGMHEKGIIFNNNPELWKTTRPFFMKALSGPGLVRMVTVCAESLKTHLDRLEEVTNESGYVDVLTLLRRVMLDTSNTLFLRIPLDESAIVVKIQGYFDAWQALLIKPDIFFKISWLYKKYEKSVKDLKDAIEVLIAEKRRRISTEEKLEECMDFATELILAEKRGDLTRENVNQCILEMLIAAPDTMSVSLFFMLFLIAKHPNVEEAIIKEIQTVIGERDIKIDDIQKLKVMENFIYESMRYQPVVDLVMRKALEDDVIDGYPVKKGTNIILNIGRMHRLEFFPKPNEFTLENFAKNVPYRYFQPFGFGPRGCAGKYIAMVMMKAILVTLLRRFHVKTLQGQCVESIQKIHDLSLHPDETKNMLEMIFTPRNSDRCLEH
# [7] = qHTS assay to identify aromatase inhibitors - cell viability counter screen (AID 743084); details: MCF-7 aro ERE viability, CellTiter-Fluor, 24 h; series mostly up to 70.3 µM;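 note: cells stimulated with testosterone during compound exposure; nearly all actives have a fitted effect of over 55% in size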
# [8] = target: Aryl hydrocarbon receptor (Homo sapiens) (UniProt P35869); test: qHTS assay to identify small molecule that activate the aryl hydrocarbon receptor (AhR) signaling pathway (AID 743085); details: HepG2 AhR-luc (HG2L7.5c1), luciferase, 24 h; series mostly up to 70.3 µM; note: nearly all actives have a fitted effect of over 15% in size; note: potency is the fitted concentration of half-maximal effect;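 for activation: HG2L7.5c1 human HepG2 liver cells with stably integrated DRE-driven firefly reporter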
# Chain of Aryl hydrocarbon receptor (Homo sapiens) (P35869 whole entry, looked up): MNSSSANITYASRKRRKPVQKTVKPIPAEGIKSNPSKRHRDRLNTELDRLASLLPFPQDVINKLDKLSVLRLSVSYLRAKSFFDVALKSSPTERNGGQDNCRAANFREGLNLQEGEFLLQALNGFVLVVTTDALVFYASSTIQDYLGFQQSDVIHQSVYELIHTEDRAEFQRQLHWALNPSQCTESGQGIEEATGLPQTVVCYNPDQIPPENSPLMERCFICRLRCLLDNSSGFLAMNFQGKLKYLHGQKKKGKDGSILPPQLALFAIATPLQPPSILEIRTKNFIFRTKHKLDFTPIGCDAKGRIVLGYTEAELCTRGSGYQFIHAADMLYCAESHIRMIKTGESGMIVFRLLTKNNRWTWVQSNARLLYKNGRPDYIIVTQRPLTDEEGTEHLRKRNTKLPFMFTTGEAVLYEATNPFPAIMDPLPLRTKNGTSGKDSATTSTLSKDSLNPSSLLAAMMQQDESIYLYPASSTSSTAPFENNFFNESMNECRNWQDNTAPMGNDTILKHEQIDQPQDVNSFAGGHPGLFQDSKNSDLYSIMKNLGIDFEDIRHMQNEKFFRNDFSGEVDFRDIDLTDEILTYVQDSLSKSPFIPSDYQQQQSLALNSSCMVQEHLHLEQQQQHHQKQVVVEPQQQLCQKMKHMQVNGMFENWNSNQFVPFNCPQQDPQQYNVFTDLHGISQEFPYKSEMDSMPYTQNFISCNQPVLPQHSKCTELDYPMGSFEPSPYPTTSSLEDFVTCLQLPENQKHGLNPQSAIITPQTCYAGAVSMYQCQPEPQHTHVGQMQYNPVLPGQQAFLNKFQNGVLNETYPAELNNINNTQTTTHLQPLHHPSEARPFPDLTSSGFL
# Procedure, shortened: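 Steps: seed HepG2-AhR-luc cells; allow 5 h at 37C; pin-transfer test compound or vehicle; incubate 24 h at 37C; add viability dye (30 min, 37C) and read fluorescence; add luciferase substrate (30 min, RT) and read luminescence.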
# [9] = qHTS assay to identify small molecule that activate the aryl hydrocarbon receptor (AhR) signaling pathway - cell viability counter screen (AID 743086); details: HepG2-AhR-luc viability, CellTiter-Fluor, 24 h; series mostly up to 70.3 µM;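 note: HepG2 liver cells carrying the AhR DRE luciferase reporter; nearly all actives have a fitted effect of over 45% in size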
# Procedure, shortened: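 HepG2-AhR-luc (HG2L7.5c1) cells, 4000/well, were preincubated 5 h at 37C, exposed to compound in qHTS format for 24 hr at 37C, then given CellTiter-Fluor for 30 min; viability was read as fluorescence in the reporter wells.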
# [10] = target: Peroxisome proliferator-activated receptor gamma (Homo sapiens) (UniProt P37231); test: qHTS assay to identify small molecule agonists of the peroxisome proliferator-activated receptor gamma (PPARg) signaling pathway (AID 743094; active = well fitted activation curve with a large enough effect in the signal ratio in the repeat runs, not every such curve was filed as active; the % refers to the signal ratio); details: HEK293H PPARg-UAS-bla, beta-lactamase FRET ratio, 17 h; series mostly up to 57 µM
# Chain of Peroxisome proliferator-activated receptor gamma (Homo sapiens) (P37231 whole entry, looked up): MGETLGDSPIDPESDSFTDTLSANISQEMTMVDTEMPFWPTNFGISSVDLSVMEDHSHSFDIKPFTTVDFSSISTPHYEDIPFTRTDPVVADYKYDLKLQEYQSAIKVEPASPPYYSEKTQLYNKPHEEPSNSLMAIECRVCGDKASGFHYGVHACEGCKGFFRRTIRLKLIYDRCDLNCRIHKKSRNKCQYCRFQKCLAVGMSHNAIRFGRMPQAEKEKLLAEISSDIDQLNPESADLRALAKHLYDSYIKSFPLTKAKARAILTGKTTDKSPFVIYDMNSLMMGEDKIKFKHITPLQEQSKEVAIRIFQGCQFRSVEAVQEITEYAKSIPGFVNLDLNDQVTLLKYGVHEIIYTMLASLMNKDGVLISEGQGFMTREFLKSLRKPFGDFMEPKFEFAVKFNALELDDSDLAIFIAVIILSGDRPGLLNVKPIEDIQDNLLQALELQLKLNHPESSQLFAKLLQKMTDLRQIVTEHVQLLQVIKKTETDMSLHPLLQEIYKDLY
# Procedure, shortened: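 Fluorescence-based beta-lactamase readout in HEK293H PPARg UAS-bla cells after 17 h compound exposure (37C) and 1 h B/G FRET substrate incubation at room temperature.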
# [11] = target: Peroxisome proliferator-activated receptor gamma (Homo sapiens) (UniProt P37231); test: qHTS assay to identify small molecule antagonists of the peroxisome proliferator-activated receptor gamma (PPARg) signaling pathway (AID 743191; calls by dose curve; note: nearly all actives have a fitted effect of over 30% in size; note: potency is the fitted concentration of half-maximal effect); details: HEK293H PPARg-UAS-bla, beta-lactamase ratio, antagonist, 17 h; series mostly up to 62.6 µM
# Procedure, shortened: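 GeneBLAzer PPARg UAS-bla HEK293H cells carrying a UAS-driven beta-lactamase reporter were plated at 3000 cells/well, preincubated 5 h at 37C, then given compound for 17 h at 37C; LiveBLAzer B/G FRET substrate was read after 1 h at room temperature.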
# [12] = qHTS assay to identify small molecule antagonists of the peroxisome proliferator-activated receptor gamma (PPARg) signaling pathway - cell viability counter screen (AID 743194); details: PPARg-bla HEK293H viability, CellTiter-Glo luminescence, 17 h, co-treated with 50 nM rosiglitazone; series mostly up to 62.6 µM; note: nearly all actives have a fitted effect of over 55% in size; note: potency is the fitted concentration of half-maximal effect
# Procedure, shortened: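 PPARg-UAS-bla HEK293H cells were plated, rested 5 h at 37 C, then treated with compounds plus rosiglitazone (50 nM final) for 17 h at 37 C; viability was then read by CellTiter-Glo luminescence after 30 min at room temperature.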
# [13] = qHTS assay for small molecule agonists of the antioxidant response element (ARE) signaling pathway (AID 743202; active = well fitted activation curve with a large enough effect in the signal ratio in the repeat runs, not every such curve was filed as active; the % refers to the signal ratio; note: potency is the fitted concentration of half-maximal effect); details: HepG2 ARE-bla reporter, beta-lactamase FRET, 16 h; series mostly up to 73.3 µM
# Procedure, shortened: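 Steps: seed ARE-bla HepG2 cells (2,000/well); incubate 5 h at 37 C; add compounds by pin tool; incubate 16 h at 37 C; add FRET substrate; read fluorescence after 2 h at RT.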
# [14] = qHTS assay for small molecule agonists of the antioxidant response element (ARE) signaling pathway - cell viability counter screen (AID 743203; calls by dose curve; note: nearly all actives have a fitted effect of over 55% in size; note: potency is the fitted concentration of half-maximal effect); details: ARE-bla HepG2 viability, CellTiter-Glo luminescence, 16 h; series mostly up to 73.3 µM
# Procedure, shortened: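 Parallel cytotoxicity read-out for the ARE-bla screen: HepG2 reporter cells, 16 hrs with compounds, then CellTiter-Glo luminescence.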
# [15] = qHTS assay for small molecule activators of the heat shock response signaling pathway - cell viability counter screen (AID 743209); details: HSE-bla HeLa viability, CellTiter-Glo luminescence, 5 h; series mostly up to 62.6 µM; note: nearly all actives have a fitted effect of over 50% in size
# Procedure, shortened: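 To flag cytotoxic compounds, HSE-bla HeLa cells plated at 1500 cells/well were dosed for 5 h at 37 C, followed by the reporter FRET read and then CellTiter-Glo, with luminescence recorded 30 min after reagent addition.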
# [16] = qHTS assay for small molecule activators of the heat shock response signaling pathway (AID 743210; active = well fitted activation curve with a large enough effect in the signal ratio in the repeat runs, with a control signal flat, not every such curve was filed as active; the % refers to the signal ratio;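 note: HeLa cells with beta-lactamase reporter driven by heat shock elements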); details: HeLa HSE-bla reporter, beta-lactamase ratio, 5 h; series mostly up to 62.6 µM
# Procedure, shortened: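 Activation of heat shock element-controlled beta-lactamase expression is measured in HeLa cells by LiveBLAzer FRET fluorescence, with compound exposure lasting 5 h at 37 C and substrate loading 2.5 h at room temperature.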
# [17] = system: thyroid hormone receptor (rat, GH3 cells); test: qHTS assay to identify small molecule agonists of the thyroid receptor (TR) signaling pathway (AID 743066; calls by dose curve); details: GH3.TRE-Luc cells, TR agonist luciferase, 24 h; series mostly up to 83.9 µM
# [18] = qHTS assay to identify small molecule antagonists of the thyroid receptor (TR) signaling pathway (AID 743065); details: GH3.TRE-Luc, T3-stimulated luciferase inhibition, 23.5 h; series mostly up to 70.3 µM
# Procedure, shortened: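 GH3.TRE-Luc rat pituitary cells carrying two TR response elements driving luciferase were plated for 4 h, given compound plus 1 nM T3 (final), and incubated 23.5 h at 37 C. ONE-Glo luminescence measured reporter inhibition; CellTiter-Fluor fluorescence tracked cytotoxicity.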
structure (smiles),measurement,setting,value
CCc1ccccc1,Potency,[1],inactive
same,Potency,[2],inactive
same,Potency,[3],inactive
same,Potency,[4],inactive
same,Potency,[5],inactive
same,Potency,[6],inactive
same,Potency,Aromatase (Homo sapiens),inactive
same,Potency,[7],inactive
same,Potency,[8],inactive
same,Potency,[9],inactive
same,Potency,[10],inactive
same,Potency,[11],inactive
same,Potency,[12],inactive
same,Potency,[13],inactive
same,Potency,[14],inactive
CCOC(=O)c1ccc(O)c(O)c1,Potency,[11],inactive
same,Potency,[12],inactive
same,Potency,[13],inactive
same,Potency,[14],inactive
same,Potency,[15],inactive
same,Potency,[16],inactive
Cc1cc(O)c(C)c(C)c1O,Potency,[11],inactive
same,Potency,[12],inactive
same,Potency,[13],23.7 µM (active)
same,Potency,[14],inactive
same,Potency,[15],inactive
CCCCN(CCCC)C(C(N)=O)c1ccc(OC)cc1 (stereo not drawn),Potency,[12],inactive
same,Potency,[13],inactive
same,Potency,[14],inactive
same,Potency,[15],inactive
same,Potency,[16],inactive
C[C@H]1C[C@H](O)c2ccsc2S1(=O)=O,Potency,[13],inactive
same,Potency,[14],inactive
same,Potency,[15],inactive
same,Potency,[16],inactive
CC(C)(C)CC(=O)OCC(=O)[C@@]1(O)CC[C@H]2[C@@H]3CCC4=CC(=O)C=C[C@]4(C)[C@H]3[C@@H](O)C[C@@]21C,Potency,[12],inactive
same,Potency,[13],inactive
same,Potency,[14],inactive
same,Potency,[15],inactive
O=C(CCCN1CC=C(n2c(=O)[nH]c3ccccc32)CC1)c1ccc(F)cc1,outcome,[17],inactive
same,Potency,[1],inactive
same,Potency,[2],inactive
same,Potency,[3],inactive
same,Potency,[4],inactive
same,Potency,[5],inactive
same,Potency,[6],inactive
same,Potency,Aromatase (Homo sapiens),inactive
same,Potency,[7],inactive
same,Potency,[8],inactive
same,Potency,[9],inactive
same,Potency,[10],inactive
same,Potency,[11],inactive
same,Potency,[12],inactive
same,Potency,[13],inactive
same,Potency,[14],inactive
same,Potency,[15],inactive
same,Potency,[16],inactive
CC(C)=CCC/C(C)=C/CC/C(C)=C/C(=O)OCC(=O)[C@@]1(O)CC[C@H]2[C@@H]3CCC4=CC(=O)C=C[C@]4(C)[C@H]3[C@@H](O)C[C@@]21C,Potency,[15],inactive
CC(C)COCC(CN(Cc1ccccc1)c1ccccc1)N1CCCC1 (stereo not drawn),Potency,[18],10.6 µM (active)
same,Potency,[2],inactive
same,Potency,[3],inactive
same,Potency,[4],inactive
same,Potency,[5],inactive
same,Potency,[6],inactive
same,Potency,[7],inactive
same,Potency,[8],inactive
same,Potency,[9],inactive
same,Potency,[10],inactive
same,Potency,[11],inactive
same,Potency,[12],26.6 µM (active)
same,Potency,[14],26.6 µM (active)
CC(=O)c1cc2ccccc2s1,Potency,[13],inactive
same,Potency,[14],inactive
same,Potency,[15],inactive
same,Potency,[16],inactive
Cc1cc(O)ccc1O,outcome,[17],inactive
same,Potency,[2],inactive
same,Potency,[6],inactive
same,Potency,[8],61.8 µM (active)
same,Potency,[9],inactive
same,Potency,[12],inactive
same,Potency,[14],inactive
same,Potency,[15],inactive
CCCCOc1ccc(OCCCN2CCOCC2)cc1,outcome,[17],inactive
same,Potency,[1],inactive
same,Potency,[2],inactive
same,Potency,[3],inactive
same,Potency,[4],inactive
same,Potency,[5],inactive
same,Potency,[6],inactive
same,Potency,Aromatase (Homo sapiens),inactive
same,Potency,[7],inactive
same,Potency,[8],inactive
same,Potency,[9],inactive
same,Potency,[10],inactive
same,Potency,[11],inactive
same,Potency,[12],inactive
same,Potency,[14],inactive
same,Potency,[15],inactive
COC(=O)[C@H]1[C@H]2C[C@@H]3c4[nH]c5cc(OC)ccc5c4CCN3C[C@H]2C[C@@H](OC(=O)/C=C/c2ccc(O)c(OC)c2)[C@@H]1OC,Potency,[11],6.68 µM (active)
same,Potency,[14],inactive
same,Potency,[15],inactive
C=C/C(C)=C/C/C=C(\C)CCC=C(C)C,outcome,[17],inactive
same,Potency,[1],inactive
same,Potency,[2],inactive
same,Potency,[3],inactive
same,Potency,[4],inactive
same,Potency,[5],inactive
same,Potency,[6],inactive
same,Potency,Aromatase (Homo sapiens),inactive
same,Potency,[8],inactive
same,Potency,[9],inactive
same,Potency,[12],inactive
same,Potency,[13],54.5 µM (active)
CNC(=O)c1cnn(-c2nc(N)c3ncn([C@@H]4O[C@H](CO)[C@@H](O)[C@H]4O)c3n2)c1,Potency,[12],inactive
same,Potency,[13],inactive
same,Potency,[14],inactive
same,Potency,[15],inactive
same,Potency,[16],inactive
COc1ccc(OC(=O)N(CC(=O)O)Cc2ccc(OCCc3nc(-c4ccccc4)oc3C)cc2)cc1,Potency,[12],inactive
same,Potency,[14],inactive
same,Potency,[15],inactive
CN1CCCN=C1COC(=O)C(O)(c1ccccc1)C1CCCCC1 (stereo not drawn),outcome,[17],inactive
same,Potency,[1],inactive
same,Potency,[3],inactive
same,Potency,[4],inactive
same,Potency,[5],inactive
same,Potency,[6],inactive
same,Potency,Aromatase (Homo sapiens),inactive
same,Potency,[7],inactive
same,Potency,[8],inactive
same,Potency,[9],inactive
same,Potency,[10],inactive
same,Potency,[11],inactive
same,Potency,[13],inactive
same,Potency,[14],inactive
same,Potency,[15],inactive
same,Potency,[16],inactive
